Screening results as filed in PubChem BioAssay.
TDP1 block: inhibitors of human tyrosyl-DNA phosphodiesterase TDP1; Q9NUW8; recombinant TDP1, AlphaScreen DNA substrate cleavage; Potency, µM (highest dose often 130 µM), inactives show top-dose activity change, negative = inhibition, actives largely listed as inhibitors; actives 0.28% (n = 350,000); active means well fitted curve in the direction sought with a large enough effect; inconclusive means small, poorly fitted or top-dose-only effect, or another doubt; inactive means no such curve, though single readings can be large; an effect the other way counts as inactive or inconclusive; further: on the % scale 0 is the no-effect control and ±100 the full control effect; nearly all actives have a fitted effect of over 40% in size
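Enzyme-compound mixtures sat 15 min at room temperature, followed by a 5 min reaction with 15 nM final substrate and 10 min with AlphaScreen beads. Recombinant human Tdp1 was used at 1 nM final.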
12-LOX inh: blocks human arachidonate 12S-lipoxygenase. Potency, µM (series often up to 108 µM), without a hit: at the highest dose activity change, negative = inhibition, hits mostly inhibitors. AID 1671190. actives 1.1% (n = 580,000). purified 12hLO, xylenol orange hydroperoxide absorbance. P18054; active means well fitted curve in the direction sought with a large enough effect; inconclusive means small, poorly fitted or top-dose-only effect, or another doubt; inactive means no such curve, though single readings can be large; an effect the other way counts as inactive or inconclusive; further: on the % scale 0 is the no-effect control and ±100 the full control effect
Target sequence (P18054 whole entry, looked up): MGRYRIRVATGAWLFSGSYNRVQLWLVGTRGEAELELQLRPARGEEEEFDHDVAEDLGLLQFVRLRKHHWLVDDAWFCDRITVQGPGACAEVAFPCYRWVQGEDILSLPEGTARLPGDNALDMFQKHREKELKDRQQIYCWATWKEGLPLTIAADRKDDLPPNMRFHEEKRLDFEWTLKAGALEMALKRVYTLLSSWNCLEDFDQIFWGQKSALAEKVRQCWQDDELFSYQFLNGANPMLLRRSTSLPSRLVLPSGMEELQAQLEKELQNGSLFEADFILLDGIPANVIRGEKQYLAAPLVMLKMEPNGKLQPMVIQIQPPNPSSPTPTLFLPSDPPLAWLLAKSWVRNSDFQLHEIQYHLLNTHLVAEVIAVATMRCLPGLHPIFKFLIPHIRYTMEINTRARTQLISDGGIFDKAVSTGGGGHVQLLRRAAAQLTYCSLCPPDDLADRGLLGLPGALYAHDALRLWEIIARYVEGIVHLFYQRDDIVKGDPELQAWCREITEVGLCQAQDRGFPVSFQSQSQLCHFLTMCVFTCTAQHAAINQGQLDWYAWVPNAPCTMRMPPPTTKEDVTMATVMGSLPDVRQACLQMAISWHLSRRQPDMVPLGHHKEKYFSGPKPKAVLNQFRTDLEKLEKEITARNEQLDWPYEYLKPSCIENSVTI
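Purified human 12hLO (150 nM final) in 25 mM Hepes, 0.01% Triton X-100, pH 7.0 was preincubated 15 min at room temperature with compound. Then 40 uM arachidonic acid was added, 30 min. Hydroperoxide was read by Fe-XO absorbance ratio 573/405 nm.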
Rango-impB inh: inhibitors of Rango-importin beta complex formation; actives 0.031% (n = 340,000); AID 540263; Potency, µM (titrated, usually from 92.2 µM), inactives show at the top dose inhibition of complex formation; Rango CFP/YFP FRET sensor + importin beta, 45 min;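 further: 0% = DMSO wells and 100% = buffer wells lacking importin beta; nearly all actives have a fitted effect of over 15% in size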
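FRET biosensor Rango (snurportin 1 IBB between N-terminal EYFP and C-terminal Cerulean), 50 nM in PBS/1 mM DTT/0.02% Tween-20/0.1% BSA, preincubated 5 min RT with compound; 0.125 microM importin beta added, 45 min RT, CFP/YFP FRET ratio read.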
ClpP mod: qHTS Assay for Activators of ClpP | ATP-dependent Clp protease proteolytic subunit (Bacillus subtilis (strain 168)), P80244 | purified B. subtilis ClpP, FRET peptide cleavage, 20 min | Potency, µM (titrated, usually from 57.5 µM), for inactives: at the highest dose activity change, negative = active | actives 1.9% (n = 340,000); active means well fitted falling curve with a large enough effect; inconclusive means small, poorly fitted or top-dose-only effect; inactive means no such curve, though single readings can be large or run the other way; further: the source files actives as falling curves though it sought activators and does not explain the sign; nearly all actives have a fitted effect of over 65% in size
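Purified B. subtilis ClpP, 10 microg/mL final in Tris/HCl pH8 with KCl, BSA, glycerol and Tween-20, cleaved an Abz/nitrotyrosine-quenched decapeptide. Fluorescence (ex 320, em 430) was read at 0 and 20 min at room temperature. Delta was normalized to 5.8 microM ADEP and DMSO/no-enzyme controls.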
TSG101-PTAP inh: blocks PTAP/TSG101 interaction to inhibit HIV-1 budding; Fluorescence polarization, FITC-PTAP peptide / Tsg101 binding; Potency, µM (titrated, usually from 115 µM), for the others: at the top dose activity change, negative = inhibition, actives largely listed as inhibitors; 340,000 tested, under 10 active; active means well fitted inhibition curve with a large enough effect in the main read-out, with a control signal flat, not every such curve was filed as active; inconclusive means small, poorly fitted or top-dose-only effect, or effect the other way, or a change in a side signal; inactive means no such curve, though single readings can be large or run the other way; further: % of control where 0% means no effect
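Tsg101 binding domain (10 uM final) was mixed with compound and a FITC-labeled PTAP peptide (50 nM final) in HEPES pH 7.5 buffer with NaCl, Tween 20, EDTA and TCEP; fluorescence polarization was read after 20 min at r.t.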
Rango dissoc inh: prevents RanGTP from dissociating the Rango-importin beta complex; AID 540253; actives 0.071% (n = 340,000); Biochemical FRET Rango-importin beta, RanGTP-induced dissociation; Potency, µM (top dose mostly 46.1 µM), inactives show at the top dose activity change, negative = inhibition; O95149+P62826; further: % of control where 0% means no effect; nearly all actives have a fitted effect of over 45% in size
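Rango (0.1 uM)–importin beta (0.25 uM) complex; RanGTP-RCC1 trigger; 45 min RT; CFP/YFP FRET read.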
* marks the source's active call; other numbers are inactive results; ? = inconclusive; . = no result shown; ! = not confirmed by another sample; [ ] = dose if it differs, or a comment. The list is not random: actives were taken first. Their share in the collection is about 2.4%. Unless noted, the call rests on the fitted dose curve. Potency means the concentration at half of the fitted maximal effect.

SMILES	TDP1 block	12-LOX inh	Rango-impB inh	ClpP mod	TSG101-PTAP inh	Rango dissoc inh
Cc1ccccc1C(=O)NCC(=O)NC1CC1	0%	4%	1%	0%	0%	-11%
O=C1CC2(CCN(C(=O)C3CC(=O)N(c4ccccc4)C3)CC2)Oc2ccccc21 (stereo unspecified)	1%	-10%	3%	32µM*	1%	19%
O=C(CC1CCCCC1)Nc1cccc2c1CCCC2	.	-4%	.	.	.	.
O=c1c2ccccc2cnn1Cc1nnc(-c2cccs2)o1	0%	-22%	0%	.	-5%	-1%
Clc1ccc(CNCc2ccccc2Cn2cncn2)c(Cl)c1	.	45µM*	.	.	.	.
O=C(c1c(Cl)cccc1Cl)N1CCN(c2ccccn2)CC1	0%	16%	5%	32µM*	-10%	-19%
O=c1c2cc(F)ccc2sn1-c1ccc(F)cc1	0%	.	0%	-10%	-1%	0%
CNC(=S)c1ccc(N(C)C)cc1	.	-6%	.	.	.	.
COC(=O)c1ccc(Cn2ccc(=O)[nH]c2=O)cc1	.	-5%	0%	14µM*	1%	-20%
COc1ccc(-c2ncccc2OC(=O)C23CC4CC(CC(C4)C2)C3)cc1	5%	-25%	-2%	25µM*	-1%	19%
CCNc1c(NC(=O)Nc2ccc(CC)cc2)c(=O)oc2ccccc12	.	45µM*	.	.	.	.
CCOC(=O)c1cc(C#N)c(N)nc1C	-1%	-1%	-1%	22µM*	-10%	5%
Cc1cc(C)c2oc(-c3ccc(NC(=O)c4cc(Br)ccc4Cl)cc3)nc2c1	-1%[12.3 µM]	-18%	.	20µM*	.	.
COc1ccc(OC)c(/C=N\NC(=O)c2ccc(-c3ccccc3)cc2)c1	1%	0%	?	28µM*	-1%	?
Cc1cc(C)cc(N(CC(=O)N/N=C/c2ccncc2)S(=O)(=O)c2ccccc2)c1	2%	-18%	0%	6.3µM*	-7%	3%
CC(=O)Nc1ccc(S(=O)(=O)NNC(=O)c2cc3c4ccccc4n(C)c3s2)cc1	-2%	0%	4%	28µM*	-4%	-19%
CCCCCn1c(=O)c(Cc2ccccc2)c(O)c2ccccc21	-3%	5%	3%	14µM*	-3%	-11%
O=C(O)Cn1cc(C(=S)N2CCOCC2)c2ccccc21	2%	10µM*	0%	-1%	-3%	12%
CCCS(=O)(=O)N1CCCN(c2ccc(=O)n(-c3ccccc3)n2)CC1	.	0%	.	.	.	.
CC(C)(C)c1ccc(S(=O)(=O)N2CCN(c3nc(-c4cccs4)nc4ccccc34)CC2)cc1	1%	.	.	?	.	.
C/C=C/C=C\C(=O)Nc1cccc(C2=NOC3(C2)C[C@@H](C(N)=O)N(C(=O)c2cc([N+](=O)[O-])cc([N+](=O)[O-])c2C)C3)c1 (stereo partly specified)	2%	16µM*	-1%	0%	-2%	-13%
CCCN(CCC)C(=O)c1coc(COc2ccc3sc(C)nc3c2)n1	.	8%	.	.	.	.
Cn1ccc2c(C(=O)NCc3cccnc3)nc(-c3cccc(F)c3)cc21	.	9%[176 µM]	.	.	.	.
CCOC(=O)c1[nH]c2ccc(C)cc2c1N	2%	-11%	-2%	25µM*	-6%	-10%
Cc1cc(C(=O)N2CCCC3(CCNCC3)CC2)c2cnn(C(C)C)c2n1	.	20µM*	.	.	.	.
SMILES	TDP1 block	12-LOX inh	Rango-impB inh	ClpP mod	TSG101-PTAP inh	Rango dissoc inh
COc1ccc(CNc2ccnc(-c3cccc(C#N)c3)n2)c(OC)c1	.	-28%	.	.	.	.
Cc1ccc2[nH]c3c(NCc4ccco4)ncnc3c2c1	1%	-16%	-5%	18µM*	5%	-11%
Cc1noc(C)c1-c1cncnc1NC1CC1	28µM*	?	.	.	.	.
O=C(O)C1Nc2c(Cl)cc(Cl)c(Cl)c2C2C=CCC12 (stereo unspecified)	.	3.2µM*	-1%	-3%	-11%	7%
COc1cccc(C(=O)NC2CC(C)(C)Cc3c2cnn3-c2cccc(F)c2)c1OC (stereo unspecified)	2%[56.1 µM]	?	0%	14µM*	-1%	9%
COc1ccc(S(=O)(=O)N2CCOCC2)cc1NC(=O)COC(=O)C1CCC1	1%	0%	-3%	35µM*	-6%	-21%
N#Cc1c(SCC(=O)Nc2nc3ccccc3s2)sc2c(O)cc(=O)[nH]c12	.	?	?	-1%	-4%	-13%
Cc1ccccc1-c1csc(C(O)(c2ccccc2)C(F)(F)F)n1 (stereo unspecified)	.	45µM*	.	-2%	.	.
COC(=O)C1=CN(Cc2ccc(OC)c(OC)c2)C=C(C(=O)OC)C1c1cccc(OC)c1OC	.	21%	?	-2%	-5%	?
Cc1cc(S(=O)(=O)N2CCOCC2)ccc1OCC(=O)Nc1ccc(F)cc1	3%	1%	-1%	13µM*	-2%	-15%
COc1cccc(/C=C2\SC(=S)N(C(Cc3ccccc3)C(=O)O)C2=O)c1 (stereo unspecified)	4%	45µM*	-2%	.	0%	-12%
O=c1[nH]c(/C=C/c2ccc([N+](=O)[O-])cc2)c([N+](=O)[O-])c(=O)[nH]1	4%	?	-4%	1%	-8%	-5%
NC(N)=NS(=O)(=O)c1ccc(NC(=S)NC(=O)c2sc3ccccc3c2Cl)cc1	0%	-13%	?	-2%	-2%	21µM*
O=C(Cc1ccccc1)Nc1ccnn1C1CCN(Cc2cn[nH]c2-c2ccccc2)CC1	.	14%	.	.	.	.
O=C(NCc1ccccc1F)[C@H]1[C@H](CO)[C@H]2Cn3c(cccc3=O)[C@H]2N1CC1CC1	.	-30%	.	.	.	.
C1CCCCCC2(CCCCC1)OCC(CN1CCOCC1)O2 (stereo unspecified)	4%	-20%	0%	1%	-6%	3%
CCOc1ccc(S(=O)(=O)N2CCCC2c2ccc(F)cc2)cc1 (stereo unspecified)	.	2%	.	.	.	.
O=C(NN=Cc1ccc(O)cc1)C(=O)NN=Cc1ccc(O)cc1	.	2%	3%	.	-7%	0%
CCC(NC(C)C)C(O)c1ccc(O)c(O)c1 (stereo unspecified)	-6%	10µM*!	3%	0%	0%	-8%
COc1ccc(C(=O)Oc2ccc(/C=N/NC(=O)c3ccccc3OC)cc2[N+](=O)[O-])cc1	-2%	-8%	2%	28µM*	-2%	3%
COc1ccc(/C=C/c2cnc3ccccc3n2)cc1OC	.	.	.	-7%	.	.
CCN(CC(=O)NCc1cccs1)C(=O)c1cccc(S(=O)(=O)Nc2ccccc2Cl)c1	-3%[0.505 µM]	-21%	0%	35µM*	-3%	4%
O=C1c2ccccc2NC(c2ccc(-c3ccccc3F)o2)N1O (stereo unspecified)	1%	?	-2%	.	-6%	-21%
COc1cc(NC(=O)c2oc3c(c2C)-c2nn(Cc4cccc(Cl)c4)cc2CC3)cc(OC)c1	1%	?	.	20µM*	.	.
COCCCNC(=O)c1c(C)c(-c2ccc(C)cc2)nc2ccccc12	.	-47%	.	.	.	.
COc1ccc2[nH]c3c(=O)n(CCCN4CCOCC4)cnc3c2c1	0%	-6%	0%	5%	0%	2%
